Results filed as inconclusive are left out. Active and inactive are the calls of the source. Unless noted, the call rests on the fitted dose curve; in most records, active means well fitted curve in the direction sought with a large enough effect; inconclusive means small, poorly fitted or top-dose-only effect, or another doubt; inactive means no such curve, though single readings can be large; an effect the other way counts as inactive or inconclusive.
How the values were obtained:
[1] = AP1 Signaling Pathway (AID 357; active means well fitted curve in either direction with a large enough effect, not every such curve was filed as active;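 further: ME-180 reporter cells stimulated with EGF at its EC50 level; on the % scale 0 is the no-effect control and ±100 the full control effect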)
Procedure, shortened: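 Cells are seeded overnight, exposed to compound titrations and an EC50 level of EGF for 5 hours at 37 °C, then loaded with CCF4 dye for 2.5 hours. Beta-lactamase activity under the AP-1 element is read as a blue/green ratio.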

[2] = NFAT Signaling Pathway (AID 444; active means well fitted curve in either direction with a large enough effect, not every such curve was filed as active;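 further: carbachol stimulus at about its EC50 of 1 µM final; on the % scale 0 is the no-effect control and ±100 the full control effect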); settings: Jurkat NFAT-bla M1, carbachol, beta-lactamase ratio, 5 h; at 17.2 µM (top of the series) unless noted
Procedure, shortened: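 Jurkat cells with NFAT-driven β-lactamase reporter and co-expressed M1 receptor, stimulated with carbachol (final 1 uM, ~EC50), compound titration, 5 h at 37 °C. CCF4 loaded 1 h at RT; 460/530 nm ratio gave %activity and AC50.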

[3] = Stat Signaling Pathway (AID 446; active means well fitted curve in either direction with a large enough effect, not every such curve was filed as active;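 further: ME-180 cervical cancer cells given 40 pM IL-6 alongside compound; SIE-controlled beta-lactamase reporter measured as 460/530 nm FRET emission ratio; on the % scale 0 is the no-effect control and ±100 the full control effect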)
Procedure, shortened: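 FRET read-out (405 nm excitation, 460/530 nm emission) of a beta-lactamase reporter under a STAT-inducible element in ME-180 cervical carcinoma cells. Cells with compound receive 40 pM IL-6 for 5 h. Values are normalised to AC90 stimulation and AC90 JAK-inhibitor controls.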

[4] = molecular target: Glucocorticoid receptor (Homo sapiens) (UniProt P04150); assay: GR-GFP Redistribution (AID 450;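 active means compounds whose dose series gives a full or clear partial fitted curve of increased nuclear translocation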; further: potency means the concentration at half of the fitted maximal effect); settings: U2OS GR-GFP nuclear translocation, laser cytometry, 2 h
[5] = molecular target: Glucocorticoid receptor (Homo sapiens) (UniProt P04150); assay: GR-EFC Redistribution (AID 451; calls by dose curve; further: potency means the concentration at half of the fitted maximal effect); settings: CHO-K1 GR-EFC translocation, beta-gal luminescence, 2 h
Procedure, shortened: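 CHO-K1 cells expressing nuclear EA and GR-ED fragments of b-gal; compounds titrated up to 46 uM final, 2 h at 37 C. GR nuclear translocation read as complemented b-gal luminescence after 1 h RT detection.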

[6] = molecular target: Mitogen-activated protein kinase 10 (Mus musculus) (UniProt Q61831); assay: JNK3 AlphaScreen Assay (AID 530; active means well fitted curve in either direction with a large enough effect, not every such curve was filed as active;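 further: kinase came from lysate of stimulated human HepG2 cells; signal reports phosphorylation of biotinylated GST-cJun 1-79 at Ser73 with 10 µM ATP; on the % scale 0 is the no-effect control and ±100 the full control effect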)
Procedure, shortened: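 Activity was read by AlphaScreen after JNK3-containing HepG2 lysate (cytokine pre-activated) phosphorylated biotinylated GST-cJun with 10 uM ATP at room temperature. Phospho-Ser73 cJun antibody with Protein-A acceptor beads provided detection.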

[7] = molecular target: 3',5'-cyclic-AMP phosphodiesterase 4B (Homo sapiens) (UniProt Q07343); assay: qHTS Assay for Inhibitors of PDE-IV (AID 607; active means well fitted activation curve with a large enough effect in the main read-out, with a control signal flat, not every such curve was filed as active; further: % of control where 0% means no effect)
Procedure, shortened: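 Cell-based read-out of cAMP via a modified cyclic nucleotide-gated channel and membrane potential dye (535/590 nm) in HEK293 cells expressing PDE4 endogenously. Compounds tested up to 22.9 uM final; 100 uM RO 20-1724 reference.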

[8] = qHTS Assay for Lipid Storage Modulators (AID 1519; calls by dose curve); settings: Drosophila S3 cells, BODIPY lipid droplet/cell ratio, laser cytometry, cells loaded with oleic acid; for activity change, negative = inhibition: at 25.7 µM (top of the series)
Procedure, shortened: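 Cells seeded at 5,000 per well were treated with compounds over a concentration series and loaded with oleic acid (400 uM, as added). Lipid droplet fluorescence (488 nm excitation, 500-530 nm channel) was read by laser-scanning cytometry and normalized to 20 uM Triacsin C.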

[9] = molecular target: Ubiquitin carboxyl-terminal hydrolase 1 (Homo sapiens) (UniProt O94782); assay: Inhibitors of USP1/UAF1: Pilot qHTS (AID 504865);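 further: rhodamine fluorescence freed from ubiquitin-rhodamine substrate followed over time; top concentration of the series differs between compounds; on the % scale 0 is the no-effect control and ±100 the full control effect; nearly all actives have a fitted effect of over 35% in size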
Procedure, shortened: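 Kinetic fluorescence assay: 1nM USP1/UAF1, 15 min compound preincubation, then 150nM Ub-Rho; 480/540 nm.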

[10] = molecular target: Luciferin 4-monooxygenase (Photinus pyralis) (UniProt P08659); assay: Biochemical firefly luciferase enzyme assay for NPC (AID 624030);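 further: purified P. pyralis luciferase at 10 nM with luciferin and ATP substrate; 0% = DMSO and -100% = full luciferase inhibition by PTC124 control; nearly all actives have a fitted effect of over 70% in size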
Procedure, shortened: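 Purified P. pyralis luciferase at 10 nM in 50 mM Tris Acetate (final), luminescence read within 5 minutes of enzyme addition to compounds. Activity normalised to PTC124 versus DMSO; concentration-response curves classed by r2, magnitude and activity.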

[11] = S16 Schwann cell viability assay (CellTiter-Glo assay) (AID 624031);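 further: native untransfected S16 rat Schwann cells; cellular ATP luminescence as a viability measure; plate controls were DMSO-treated cells for no effect and cell-free wells for full effect; nearly all actives have a fitted effect of over 70% in size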
Procedure, shortened: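 Parental S16 cells, 24 h compound, 37 °C. ATP-luminescence viability; DMSO = 0% activity, empty wells as reference; curves classified by fit quality and efficacy.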

[12] = qHTS profiling for inhibitors of Plasmodium falciparum proliferation (AID 504749);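 further: 0% = DMSO vehicle and full inhibition = artemisinin control; nearly all actives have a fitted effect of over 60% in size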; settings: P. falciparum in erythrocytes, SYBR Green DNA, 72 h
Procedure, shortened: (§1)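 Each compound contacts P. falciparum-infected red blood cells for 72 h at 37 C; lysis buffer (Tris, EDTA, saponin, Triton X, SYBR Green I) is added and fluorescence measured next morning; values normalized to controls.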

[13] = system: C2A; assay: as above; settings: P. falciparum in erythrocytes, SYBR Green DNA, 72 h; series mostly up to 12.8 µM
Procedure, shortened: as §1

[14] = system: CP191; assay: as above; settings: P. falciparum in erythrocytes, SYBR Green DNA, 72 h; series mostly up to 12.8 µM
Procedure, shortened: as §1

[15] = system: CP247; assay: as above; settings: P. falciparum in erythrocytes, SYBR Green DNA, 72 h; series mostly up to 12.8 µM
Procedure, shortened: as §1

[16] = system: CP250; assay: as above; settings: P. falciparum in erythrocytes, SYBR Green DNA, 72 h; series mostly up to 12.8 µM
Procedure, shortened: as §1

[17] = system: CP256; assay: as above; settings: P. falciparum in erythrocytes, SYBR Green DNA, 72 h; series mostly up to 12.8 µM
Procedure, shortened: as §1

[18] = system: FAB9; assay: as above; settings: P. falciparum in erythrocytes, SYBR Green DNA, 72 h; series mostly up to 12.8 µM
Procedure, shortened: as §1

[19] = system: JCK; assay: as above; settings: P. falciparum in erythrocytes, SYBR Green DNA, 72 h; series mostly up to 12.8 µM
Procedure, shortened: as §1

[20] = system: PC49; assay: as above; settings: P. falciparum in erythrocytes, SYBR Green DNA, 72 h; series mostly up to 12.8 µM
Procedure, shortened: as §1

[21] = measured here: cell count channel max response
[22] = measured here: lipid channel max response
[23] = at 12.8 µM (top of the series), parasite line B
[24] = at 28.7 µM (top of the series), parasite line A
[25] = at 28.7 µM (top of the series), parasite line B

Sequence of 3',5'-cyclic-AMP phosphodiesterase 4B (Homo sapiens) (Q07343 whole entry, looked up): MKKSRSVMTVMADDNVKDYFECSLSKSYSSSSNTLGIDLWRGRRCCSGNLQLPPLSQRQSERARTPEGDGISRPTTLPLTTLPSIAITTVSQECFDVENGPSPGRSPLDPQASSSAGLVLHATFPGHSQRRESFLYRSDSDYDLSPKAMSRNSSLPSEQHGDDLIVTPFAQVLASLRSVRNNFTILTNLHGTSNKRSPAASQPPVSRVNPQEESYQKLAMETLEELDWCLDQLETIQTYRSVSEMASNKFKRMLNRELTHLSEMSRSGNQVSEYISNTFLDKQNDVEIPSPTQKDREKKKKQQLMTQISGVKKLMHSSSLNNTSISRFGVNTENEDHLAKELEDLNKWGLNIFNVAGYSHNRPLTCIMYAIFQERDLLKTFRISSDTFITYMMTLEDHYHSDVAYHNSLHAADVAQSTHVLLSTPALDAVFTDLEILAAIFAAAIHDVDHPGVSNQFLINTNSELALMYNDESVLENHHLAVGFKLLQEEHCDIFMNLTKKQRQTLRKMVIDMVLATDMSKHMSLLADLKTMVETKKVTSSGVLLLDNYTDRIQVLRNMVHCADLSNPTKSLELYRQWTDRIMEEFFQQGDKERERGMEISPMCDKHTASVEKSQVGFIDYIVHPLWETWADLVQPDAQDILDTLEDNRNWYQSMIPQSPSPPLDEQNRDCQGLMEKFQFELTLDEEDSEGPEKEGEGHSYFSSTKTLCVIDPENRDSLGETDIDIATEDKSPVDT
Sequence of Ubiquitin carboxyl-terminal hydrolase 1 (Homo sapiens) (O94782 whole entry, looked up): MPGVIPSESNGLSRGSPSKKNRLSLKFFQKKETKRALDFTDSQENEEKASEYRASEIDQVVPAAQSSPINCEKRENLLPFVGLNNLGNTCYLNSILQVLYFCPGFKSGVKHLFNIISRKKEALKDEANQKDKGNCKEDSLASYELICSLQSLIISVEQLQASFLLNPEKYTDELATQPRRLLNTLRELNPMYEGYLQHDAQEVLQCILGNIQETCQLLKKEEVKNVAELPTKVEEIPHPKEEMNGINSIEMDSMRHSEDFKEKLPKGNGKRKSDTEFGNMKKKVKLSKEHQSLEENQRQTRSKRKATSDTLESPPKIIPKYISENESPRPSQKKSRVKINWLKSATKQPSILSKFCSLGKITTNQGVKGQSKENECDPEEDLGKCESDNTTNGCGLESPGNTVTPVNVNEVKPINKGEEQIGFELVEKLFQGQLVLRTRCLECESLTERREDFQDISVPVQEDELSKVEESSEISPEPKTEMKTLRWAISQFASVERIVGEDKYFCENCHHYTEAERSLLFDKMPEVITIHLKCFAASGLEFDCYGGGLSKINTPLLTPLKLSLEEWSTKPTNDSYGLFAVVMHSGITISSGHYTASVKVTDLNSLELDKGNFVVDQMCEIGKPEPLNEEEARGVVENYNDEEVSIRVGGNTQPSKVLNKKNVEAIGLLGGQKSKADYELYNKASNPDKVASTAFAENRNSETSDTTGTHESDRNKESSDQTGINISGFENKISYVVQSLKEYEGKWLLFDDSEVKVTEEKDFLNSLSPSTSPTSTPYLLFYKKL
Sequence of Glucocorticoid receptor (Homo sapiens) (P04150 whole entry, looked up, the tested form may be a part): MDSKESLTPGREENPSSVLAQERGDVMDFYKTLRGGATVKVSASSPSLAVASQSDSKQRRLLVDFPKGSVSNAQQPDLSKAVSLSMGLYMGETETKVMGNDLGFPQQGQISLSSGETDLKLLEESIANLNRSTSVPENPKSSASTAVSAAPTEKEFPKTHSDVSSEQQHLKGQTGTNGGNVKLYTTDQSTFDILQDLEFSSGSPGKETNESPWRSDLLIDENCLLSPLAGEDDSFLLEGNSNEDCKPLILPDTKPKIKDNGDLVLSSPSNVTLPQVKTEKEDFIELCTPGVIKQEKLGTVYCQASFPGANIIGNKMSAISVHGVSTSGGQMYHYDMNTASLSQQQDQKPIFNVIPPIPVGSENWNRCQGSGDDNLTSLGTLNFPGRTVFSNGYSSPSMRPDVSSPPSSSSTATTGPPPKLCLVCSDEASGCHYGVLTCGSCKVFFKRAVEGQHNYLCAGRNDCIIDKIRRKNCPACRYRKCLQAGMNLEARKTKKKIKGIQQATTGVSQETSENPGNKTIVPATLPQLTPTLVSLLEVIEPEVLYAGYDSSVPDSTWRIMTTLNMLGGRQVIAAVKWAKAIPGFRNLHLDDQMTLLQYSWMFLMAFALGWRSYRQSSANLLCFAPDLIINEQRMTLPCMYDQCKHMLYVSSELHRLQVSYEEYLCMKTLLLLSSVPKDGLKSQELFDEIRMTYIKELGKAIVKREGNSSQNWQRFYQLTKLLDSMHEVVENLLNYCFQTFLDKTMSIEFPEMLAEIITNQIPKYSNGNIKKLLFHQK
Sequence of Luciferin 4-monooxygenase (Photinus pyralis) (P08659 whole entry, looked up): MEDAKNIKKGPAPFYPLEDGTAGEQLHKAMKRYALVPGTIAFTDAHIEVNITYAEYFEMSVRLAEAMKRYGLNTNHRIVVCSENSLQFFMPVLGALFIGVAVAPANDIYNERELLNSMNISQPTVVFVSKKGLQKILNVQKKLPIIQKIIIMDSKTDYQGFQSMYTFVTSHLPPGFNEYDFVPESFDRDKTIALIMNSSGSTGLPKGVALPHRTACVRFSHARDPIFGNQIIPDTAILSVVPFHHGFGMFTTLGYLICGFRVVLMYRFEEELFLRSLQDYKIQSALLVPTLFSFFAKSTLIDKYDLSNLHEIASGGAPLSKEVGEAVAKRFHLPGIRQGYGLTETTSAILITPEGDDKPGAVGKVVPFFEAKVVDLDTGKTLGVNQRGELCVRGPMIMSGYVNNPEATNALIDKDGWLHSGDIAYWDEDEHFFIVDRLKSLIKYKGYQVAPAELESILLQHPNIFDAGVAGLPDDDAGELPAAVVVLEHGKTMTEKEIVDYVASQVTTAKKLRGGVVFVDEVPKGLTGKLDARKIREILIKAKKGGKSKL

CC(=C(CCOP(=O)(O)O)SC(=O)c1ccccc1)N(C=O)Cc1cnc(C)nc1N
-2.64%: max response [8, 22]
inactive: outcome [1] | activity change, negative = inhibition [2] 2.39% | outcome [3] | Potency [4] > 20.6 µM | Potency [5] > 20.6 µM | Potency [6] | outcome [7] | activity change, negative = inhibition [8] 0.981% | Potency [9] | Potency [10] | outcome [11] | activity, negative = inhibition ([12]; at 12.8 µM (top of the series), parasite line A) -4.37% | activity, negative = inhibition [12, 23] 20.3% | Potency [13] | Potency [14] | Potency [15] | Potency [16] | Potency [17] | Potency [18] | Potency [19] | Potency [20]
-3.81%: max response [8, 21]

COc1cc2nc(N3CCN(C(=O)[C@@H]4CCCO4)CC3)nc(N)c2cc1OC
-3.95%: max response [8, 21]
-0.955%: max response [8, 22]
inactive: outcome [1] | activity change, negative = inhibition [2] 12.6% | outcome [3] | Potency [4] > 20.6 µM | Potency [5] > 20.6 µM | Potency [6] | outcome [7] | activity change, negative = inhibition [8] 2.61% | Potency [9] | Potency [10] | outcome [11] | activity, negative = inhibition [12, 24] 10.8% | activity, negative = inhibition [12, 25] 8.54% | Potency [13] | Potency [14] | Potency [15] | Potency [16] | Potency [17] | Potency [18] | Potency [19] | Potency [20]

CC[N+](CC)(CC)CC[C@](O)(c1ccccc1)C1CCCCC1
inactive: outcome [1] | outcome [3] | Potency [5] > 20.6 µM | outcome [7] | activity change, negative = inhibition [8] -1.33% | Potency [9] | Potency [10] | outcome [11] | activity, negative = inhibition [12, 23] -24.4% | Potency [13] | Potency [14] | Potency [15] | Potency [16] | Potency [17] | Potency [19] | Potency [20]
-19.8%: max response [8, 22]
-17.2%: max response [8, 21]

C[C@@H]1O[C@H](O[C@@H]2\C=C/C=C\C=C/C=C\C[C@H](C)OC(=O)/C=C\[C@H]3O[C@@H]3C[C@H](O)C[C@]3(O)C[C@@H](O)[C@@H](C(=O)O)[C@H](C2)O3)[C@@H](O)[C@H](N)[C@@H]1O (stereo in doubt)
0.155%: max response [8, 22]
inactive: outcome [1] | activity change, negative = inhibition [2] -3.9% | outcome [3] | Potency [4] > 20.6 µM | Potency [5] > 20.6 µM | Potency [6] | outcome [7] | activity change, negative = inhibition [8] 2.21% | Potency [9] | Potency [10] | outcome [11] | activity, negative = inhibition [12, 24] 9.05% | activity, negative = inhibition [12, 25] 8% | Potency [13] | Potency [14] | Potency [15] | Potency [16] | Potency [17] | Potency [18] | Potency [19] | Potency [20]
-4.86%: max response [8, 21]

Reference: PubChem BioAssay (NCATS)
